Holding throughout (assay): NCI-60 one-dose screen, 48 h (100 = growth as untreated, 0 = no growth, -100 = all killed)
What all share (details): 10 µM unless noted

For assay [1], the system named is SK-MEL-2 melanoma.
Assay [2] has as its system EKVX NSCLC.
In assay [3] the test system is SN12C renal.
For assay [4], the system named is UO-31 renal.
Assay [5] concerns TK-10 renal.
The subject of assay [6] is ACHN renal.
In assay [7] the test system is CAKI-1 renal.
Assay [8] has as its system A498 renal.
Assay [9] deals with CCRF-CEM leukemia.
Assay [10] has as its system RPMI-8226 leukemia.
Assay [11] deals with OVCAR-8 ovarian.
Assay [12] relates to OVCAR-5 ovarian.
For assay [13], the system named is OVCAR-4 ovarian.
The test system of assay [14] is SK-OV-3 ovarian.
Assay [15] has as its system IGROV1 ovarian.
Assay [16] relates to HS 578T breast.
Assay [17] concerns NCI/ADR-RES ovarian.
Assay [18] deals with MOLT-4 leukemia.
In assay [19] the test system is OVCAR-3 ovarian.
The test system of assay [20] is SR leukemia.

Molecules are shown by their SMILES. Compounds without any hit were thinned out: in the full panel of roughly 83,000, 20% have a hit.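 Interpretation: 100, growth as untreated; towards 0, rising growth inhibition; 0, no net growth; 0 to -100, cell death. Compounds scoring below 10 were considered active.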 Unmarked numbers belong to inactive results. The source made the active and inactive calls.

In the case of `COc1ccc(-c2cc(-c3cccnc3)nc3sc4c(=O)n(-c5ccc(C)cc5)nnc4c23)cc1OC`, the growth was 107% in assay [1]; 103% in [2]; 94.6% in assay [3]; 81.1% in [4]; 115% in assay [5]; 93.7% in assay [6]. Besides, the growth in [7] is 83.1%; in [8], 88.8%; in [9], 104%; in assay [10], 99.7%; in [11], 105%; in assay [12], 90%. Also, the growth in assay [13] is 109%; in [14], 95%; in [15], 99.6%; in [16], 93.9%; in assay [17], 102%.
For `C[C@@H]1CC[C@@H]2[C@@H]1[C@H](OC(=O)/C=C/c1ccccc1)[C@]1(C3CCCCC3)C[C@@H](OC(=O)CO)[C@@]2(C)O1`, the growth was 92.3% in assay [1]; 68.6% in assay [2]; 16.6% in assay [3]; -51.7% (active) in [4]; 93.1% in assay [5]; 14.8% in assay [6]. The growth in assay [7] was 16.4%; in assay [8] it was -31.7% (active); in [9], 62.8%; in [18], 61.6%; in assay [10], 44.9%; in [12], 96%. Also, the growth was 74.8% in [13]; 81.3% in [15]; 75.1% in assay [19]; -22.4% (active) in [16]; 51.1% in assay [17].
As for `COc1ccc(-c2cn3c(-c4ccc(OC)cc4)cnc3c(Oc3ccc4c(C)cc(=O)oc4c3)n2)cc1`, the growth in assay [1] was 49.4%; in assay [2] it was 50.2%; in assay [3] it was 24.5%; in [4], 75%; in assay [5], 35.7%; in assay [6], 58.1%. Moreover, the growth in assay [7] was 71.7%; in assay [8], 52.4%; in [9], 93.2%; in [11] it was 26.3%; in assay [12], 88%; in [13] it was -18.6% (active). The growth in [14] was 90.6%; in [15], 70.6%; in assay [19], 46.6%; in assay [16], 57.6%; in assay [17], 29.9%.
For the compound `Brc1cccc(-c2nc(-c3ccc4c(c3)OCCO4)co2)c1`, the growth was 37.6% [25 µM] in assay [1]; 51.5% [25 µM] in [2]; 54% [25 µM] in [3]; 70% [25 µM] in assay [4]; 84.7% [25 µM] in assay [5]; 85.4% [25 µM] in assay [6]. For the same compound, the growth was 52.3% [25 µM] in [7]; 51.6% [25 µM] in assay [9]; 45.4% [25 µM] in [18]; 37.7% [25 µM] in assay [20]; 58.1% [25 µM] in assay [10]; 71.8% [25 µM] in assay [11]. Besides, the growth in assay [12] is 81.4% [25 µM]; in assay [13], 81% [25 µM]; in assay [14], 69.7% [25 µM]; in [15], 62.1% [25 µM]; in [19], 32.7% [25 µM]; in assay [16], 65.4% [25 µM]. The growth in assay [17] was 28.5% [25 µM].
For the compound `COc1ccc(C(=O)/C=C/c2c[n+](=O)c3ccc(F)cc3n2[O-])cc1`, the growth is 112% in assay [1]; 92% in assay [2]; 96.2% in assay [3]; 87.8% in assay [4]; 106% in assay [5]; 102% in assay [6]. The growth in [7] was 95.2%; in [8], 109%; in assay [9], 95.9%; in [18], 107%; in assay [10] it was 109%; in assay [12] it was 97.2%. For the same compound, the growth in [13] is 106%; in assay [14], 106%; in [15], 133%; in [19] it was 102%; in [16], 102%; in [17], 101%.
For the compound `COc1ccc(-c2cn3c(ccc4ccccc43)n2)cc1`, the growth is 109% in [1]; 72.1% in [2]; 89.9% in assay [3]; 56.1% in assay [4]; 126% in assay [5]; 81.3% in assay [6]. The growth in [7] is 92.7%; in assay [9], 99.2%; in assay [18], 113%; in [20], 102%; in assay [10], 92.1%; in assay [11], 98.8%. For the same compound, the growth is 112% in assay [12]; 101% in assay [13]; 92.8% in assay [14]; 78.3% in assay [15]; 89.7% in assay [19]; 96.2% in assay [16]. Besides, the growth in [17] is 96.3%.
For the compound `COc1cc(NCCCCCN=C(N)NC(N)=NC(C)C)c2ncccc2c1`, the growth in assay [1] was 20.1%; in [2] it was 42.2%; in [3] it was 25.9%; in assay [4] it was 76.7%; in assay [5], 66.7%; in assay [6] it was 105%. In addition, the growth in assay [7] was 100%; in assay [9] it was 25.3%; in assay [18] it was 27.9%; in [20] it was 46.3%; in assay [10], 37.6%; in assay [11] it was 23.8%. Moreover, the growth in [12] was 71.5%; in [13], -16.7% (active); in assay [14], 83.3%; in assay [15], -13.1% (active); in assay [19], -39.8% (active); in assay [16], 64%. Also, in assay [17], the growth is 99.5%.
For `CCC(c1ccc(O)cc1)C(CC)c1ccc(O)c(F)c1` (centres undefined), the growth in [1] is 75.1%; in assay [2], 84.2%; in assay [3], 88.2%; in assay [4], 55.4%; in assay [5] it was 96.6%; in [6], 90.5%. Besides, the growth in [7] is 89.2%; in assay [8] it was 107%; in [18] it was 54.9%; in assay [10], 63.7%; in assay [11] it was 98.4%; in assay [12], 93.5%. Also, the growth in assay [13] was 75.3%; in assay [14], 99%; in [15] it was 83%; in [19], 85.3%; in assay [16], 73.9%; in [17] it was 81.8%.
For `CCOC(=O)C(=Cc1ccccc1F)C(=O)OCC`, the growth in assay [1] is 98.4%; in assay [2], 97.6%; in [3], 86.9%; in assay [4], 87.7%; in [5], 123%; in [6], 92.7%. The growth is 96.5% in [7]; 131% in assay [8]; 95.8% in assay [9]; 93.1% in assay [10]; 105% in assay [11]; 106% in assay [12]. The growth was 97% in assay [13]; 106% in [14]; 95.2% in [15]; 95.2% in assay [19]; 104% in assay [16]; 100% in assay [17].
Take `CC1=N/C(=C\c2cccc(Br)c2)C(=O)O1`: the growth in assay [1] is 109%; in assay [2] it was 99.5%; in [3], 98.2%; in [4], 90.1%; in [5] it was 101%; in [6], 109%. In addition, the growth was 100% in [7]; 119% in assay [8]; 107% in [9]; 108% in assay [10]; 105% in assay [11]; 106% in assay [12]. Besides, the growth was 110% in assay [13]; 102% in [14]; 106% in assay [15]; 103% in assay [19]; 107% in [16]; 107% in assay [17].
For `CSc1nc(NCCO)c(C#N)c(-c2cccc(N)c2)n1`, the growth in assay [1] is 108%; in [2], 81.4%; in assay [3], 94.7%; in assay [4], 74.6%; in [5], 145%; in assay [6], 92.3%. For the same compound, the growth was 80.3% in assay [7]; 83.7% in [8]; 94.9% in [9]; 95.6% in assay [18]; 99.7% in [10]; 96.2% in assay [12]. The growth in assay [13] is 96.4%; in assay [14] it was 93%; in assay [15] it was 92%; in assay [19], 113%; in assay [16], 96.5%; in [17], 99.8%.
For the compound `COc1ccc(-n2c(C)nc3c(c(C)nn3-c3ccccc3)c2=O)cc1`, the growth in assay [1] was 36.4%; in [2], 32%; in assay [3], 42%; in assay [4], 44.3%; in [5], 55.4%; in [6], 29.2%. In addition, the growth in [7] is 34.4%; in assay [8], -27.8% (active); in [9], 8.6% (active); in assay [18] it was 12.2%; in [10], 5.55% (active); in assay [12], 30.6%. Besides, the growth is 36.8% in assay [13]; 45.1% in assay [14]; 20.3% in assay [15]; -32.6% (active) in assay [19]; 21.6% in [16].
Regarding `O=C(CO[N+](=O)[O-])Nc1ccc(C(=O)/C=C/c2ccc(Cl)cc2)cc1`, the growth in assay [1] is 81.7%; in [2], 67.9%; in assay [3] it was 46.8%; in [4] it was 32%; in assay [5], 45.7%; in [6] it was 62.3%. Moreover, the growth is 74.9% in assay [7]; 103% in assay [8]; 20.1% in assay [9]; -14.2% (active) in [10]; 27.2% in assay [11]; 66.9% in [12]. Also, the growth in [13] is 76.1%; in assay [14] it was 89.3%; in assay [15], -26% (active); in [16], 89.7%; in assay [17], 29.9%.
On to `Cc1ccc2c(c1)C(=O)/C(=C/c1ccc(OCC(=O)c3ccccc3)cc1)O2`, for which the growth in assay [1] was 77.8%; in assay [2], 90.2%; in assay [3] it was 98.6%; in assay [4] it was 85.5%; in assay [5], 127%; in [6], 100%. Also, the growth in assay [7] was 103%; in assay [9], 151%; in assay [18], 33.2%; in [20] it was 107%; in [10] it was 216%; in [11], 106%. The growth in assay [12] is 107%; in assay [13], 83.9%; in assay [14] it was 106%; in assay [15], 75.9%; in assay [19] it was 106%; in [16] it was 105%. Besides, in assay [17], the growth is 88.1%.
With `Nc1c(C(=O)Nc2cccc3c2OCCO3)sc2nc3c(cc12)C(=O)CCC3`, the growth in assay [1] is 64.9%; in assay [2], 24.7%; in assay [3], 41.3%; in assay [4], 53%; in [5], 73.3%; in [7] it was 47.6%. Besides, the growth in [8] was -1.97% (active); in assay [9], 16.5%; in assay [18], 57.6%; in assay [20], 36.3%; in assay [11] it was 51.8%; in assay [12] it was 36.1%. Besides, the growth in [13] is 71%; in assay [14] it was 70.5%; in assay [15], 48%; in [19] it was 16.2%; in [16], 29.5%; in assay [17], 14.1%.

The values are drawn from PubChem BioAssay (NCI).
